# Inconclusive results are not listed. Where a call stands in place of a potency, no number is given. The source made the active and inactive calls. Unless noted, the call rests on the fitted dose curve.
# System: thyroid hormone receptor (rat, GH3 cells)
# Assay: qHTS assay to identify small molecule agonists of the thyroid receptor (TR) signaling pathway (AID 743066)
# Conditions: GH3.TRE-Luc cells, TR agonist luciferase, 24 h; series mostly up to 83.9 µM
row,Compound,outcome
1,CC(=O)C1CCCCC1=O (centres undefined),inactive
2,C=CC(C)(CCC=C(C)C)OC(=O)CC (centres undefined),inactive
3,CCCCN1C=CN(C)C1,inactive
4,Cc1ccc(-c2ncc(Cl)cc2-c2ccc(S(C)(=O)=O)cc2)cn1,inactive
5,C=COCC1CCC(COC=C)CC1 (centres undefined),inactive
6,O=S(=O)(O)c1cccc(S(=O)(=O)O)c1,inactive
7,O=C(CO)[C@@H](O)[C@H](O)[C@@H](O)CO,inactive
8,CCCCCCCC1CCCC1=O (centres undefined),inactive
9,C=CCOCC(O)CO (centres undefined),inactive
10,O=C(O)Cc1csc(-c2ccc(Cl)cc2)n1,inactive
11,CCC(C)(CCCC(C)C)OC(C)=O (centres undefined),inactive
12,CC(=O)Oc1cccc(C)c1,inactive
13,[K+],inactive
14,CC(C)=CCC/C(C)=C/C#N,inactive
15,CCOC(=O)COc1cc(-n2ncc(C(F)(F)F)c(C)c2=O)c(F)cc1Cl,inactive
16,C=CC(=O)OCCCl,inactive
17,C1CCC2(CCCCO2)OC1,inactive
18,O=C(O)CNC(=O)c1ccc(CO)o1,inactive
19,Cc1cccc(C)c1NC(=O)CC12CCCN1CCC2,inactive

row,Compound,outcome
1,CCCC[N+](C)(CCCC)CCCC,inactive
2,CC(C)(N)C#N,inactive
3,CCCCN(CCC(=O)OCC)C(C)=O,inactive
4,CO[Si](C)(OC)c1ccccc1,inactive
5,CCCCCCCCCCCCCCCCCCO,inactive
6,CCC1C(=O)OCC1Cc1cncn1C (centres undefined),inactive
7,O=S(=O)(O)c1cc(O)c(O)c(S(=O)(=O)O)c1,inactive
8,CCCCCC(=O)OCCc1ccccc1,inactive
9,O=C(O)c1cc(C(=O)O)cc(C(=O)O)c1,inactive
10,CCCCOCCOC(=O)COc1cc(Cl)c(Cl)cc1Cl,inactive
11,OCCCCCO,inactive
12,CN(C)CCN(C)CCN(C)C,inactive
13,CC(=O)c1cnccn1,inactive
14,CCCCOC(=O)CCC(C)=O,inactive
15,CC(C)c1ccc2ncccc2c1,inactive
16,CCOC(=O)COC(=O)c1ccccc1C(=O)OCC,inactive
17,CCCCCCCCCCOc1cc2c(=O)c(C(=O)OCC)c[nH]c2cc1OCC,inactive
18,CCN[C@H]1C[C@H](C)S(=O)(=O)c2sc(S(N)(=O)=O)cc21,inactive
19,CCNS(=O)(=O)c1ccc(C)cc1,inactive

# Molecular target: Estrogen receptor (Homo sapiens) (UniProt P03372)
# Assay: qHTS assay to identify small molecule antagonists of the estrogen receptor alpha (ER-alpha) signaling pathway (AID 743069; active means well fitted curve in the direction sought with a large enough effect in the signal ratio in the repeat runs, not every such curve was filed as active; the % refers to the signal ratio)
# Conditions: HEK293 ER-alpha-UAS-bla, beta-lactamase ratio, antagonist mode; series mostly up to 69.4 µM
# Method in brief: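 ER-alpha-UAS-bla GripTite HEK293 line; 2% charcoal-stripped FBS overnight; plated, 4 hr 37C/5% CO2; cpd in DMSO + 17beta-estradiol, 18 hr 37C; LiveBLAzer B/G FRET substrate 2 hr RT; fluorescence intensity.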
# Estrogen receptor (Homo sapiens), sequence (P03372 whole entry, looked up): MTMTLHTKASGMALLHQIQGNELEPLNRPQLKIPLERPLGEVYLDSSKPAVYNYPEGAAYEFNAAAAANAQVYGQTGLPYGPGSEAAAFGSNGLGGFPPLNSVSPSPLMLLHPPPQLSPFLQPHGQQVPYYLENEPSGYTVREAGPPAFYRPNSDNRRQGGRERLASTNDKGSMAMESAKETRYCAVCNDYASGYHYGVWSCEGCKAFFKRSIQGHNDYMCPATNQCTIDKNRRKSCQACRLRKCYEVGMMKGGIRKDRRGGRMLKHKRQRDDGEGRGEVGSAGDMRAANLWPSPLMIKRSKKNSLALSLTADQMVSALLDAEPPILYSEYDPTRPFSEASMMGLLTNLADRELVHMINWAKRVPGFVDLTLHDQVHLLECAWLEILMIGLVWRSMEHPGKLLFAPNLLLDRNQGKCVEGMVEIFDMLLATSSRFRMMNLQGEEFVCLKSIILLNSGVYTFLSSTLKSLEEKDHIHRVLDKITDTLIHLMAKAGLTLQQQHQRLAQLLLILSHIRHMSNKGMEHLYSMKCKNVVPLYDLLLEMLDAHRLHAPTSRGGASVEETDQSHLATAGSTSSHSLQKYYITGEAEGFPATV
row,Compound,Potency
1,CC(=O)C1CCCCC1=O (centres undefined),inactive
2,C=CC(C)(CCC=C(C)C)OC(=O)CC (centres undefined),inactive
3,CCCCN1C=CN(C)C1,inactive
4,Cc1ccc(-c2ncc(Cl)cc2-c2ccc(S(C)(=O)=O)cc2)cn1,inactive
5,C=COCC1CCC(COC=C)CC1 (centres undefined),inactive
6,O=S(=O)(O)c1cccc(S(=O)(=O)O)c1,inactive
7,O=C(CO)[C@@H](O)[C@H](O)[C@@H](O)CO,inactive
8,CCCCCCCC1CCCC1=O (centres undefined),inactive
9,C=CCOCC(O)CO (centres undefined),inactive
10,O=C(O)Cc1csc(-c2ccc(Cl)cc2)n1,inactive
11,CCC(C)(CCCC(C)C)OC(C)=O (centres undefined),inactive
12,CC(=O)Oc1cccc(C)c1,inactive
13,[K+],inactive
14,CC(C)=CCC/C(C)=C/C#N,inactive
15,CCOC(=O)COc1cc(-n2ncc(C(F)(F)F)c(C)c2=O)c(F)cc1Cl,inactive
16,C=CC(=O)OCCCl,inactive
17,C1CCC2(CCCCO2)OC1,inactive
18,O=C(O)CNC(=O)c1ccc(CO)o1,inactive
19,Cc1cccc(C)c1NC(=O)CC12CCCN1CCC2,inactive

row,Compound,Potency
1,CCCC[N+](C)(CCCC)CCCC,inactive
2,CC(C)(N)C#N,inactive
3,CCCCN(CCC(=O)OCC)C(C)=O,inactive
4,CO[Si](C)(OC)c1ccccc1,inactive
5,CCCCCCCCCCCCCCCCCCO,inactive
6,CCC1C(=O)OCC1Cc1cncn1C (centres undefined),inactive
7,O=S(=O)(O)c1cc(O)c(O)c(S(=O)(=O)O)c1,inactive
8,CCCCCC(=O)OCCc1ccccc1,inactive
9,O=C(O)c1cc(C(=O)O)cc(C(=O)O)c1,inactive
10,CCCCOCCOC(=O)COc1cc(Cl)c(Cl)cc1Cl,inactive
11,OCCCCCO,inactive
12,CN(C)CCN(C)CCN(C)C,inactive
13,CC(=O)c1cnccn1,inactive
14,CCCCOC(=O)CCC(C)=O,inactive
15,CC(C)c1ccc2ncccc2c1,inactive
16,CCOC(=O)COC(=O)c1ccccc1C(=O)OCC,inactive
17,CCCCCCCCCCOc1cc2c(=O)c(C(=O)OCC)c[nH]c2cc1OCC,inactive
18,CCN[C@H]1C[C@H](C)S(=O)(=O)c2sc(S(N)(=O)=O)cc21,inactive
19,CCNS(=O)(=O)c1ccc(C)cc1,inactive

# System: not listed separately
# Assay: qHTS assay to identify small molecule antagonists of the estrogen receptor alpha (ER-alpha) signaling pathway - cell viability counter screen (AID 743074);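 further: HEK293 cells carrying ER-alpha-UAS-bla reporter stimulated with 17beta-estradiol; nearly all actives have a fitted effect of over 45% in size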
# Conditions: ERalpha-bla HEK293 viability, CellTiter-Glo luminescence, 18 h; series mostly up to 69.4 µM
row,Compound,Potency
1,CC(=O)C1CCCCC1=O (centres undefined),inactive
2,C=CC(C)(CCC=C(C)C)OC(=O)CC (centres undefined),inactive
3,CCCCN1C=CN(C)C1,inactive
4,Cc1ccc(-c2ncc(Cl)cc2-c2ccc(S(C)(=O)=O)cc2)cn1,inactive
5,C=COCC1CCC(COC=C)CC1 (centres undefined),inactive
6,O=S(=O)(O)c1cccc(S(=O)(=O)O)c1,inactive
7,O=C(CO)[C@@H](O)[C@H](O)[C@@H](O)CO,inactive
8,CCCCCCCC1CCCC1=O (centres undefined),inactive
9,C=CCOCC(O)CO (centres undefined),inactive
10,O=C(O)Cc1csc(-c2ccc(Cl)cc2)n1,inactive
11,CCC(C)(CCCC(C)C)OC(C)=O (centres undefined),inactive
12,CC(=O)Oc1cccc(C)c1,inactive
13,[K+],inactive
14,CC(C)=CCC/C(C)=C/C#N,inactive
15,CCOC(=O)COc1cc(-n2ncc(C(F)(F)F)c(C)c2=O)c(F)cc1Cl,inactive
16,C=CC(=O)OCCCl,inactive
17,C1CCC2(CCCCO2)OC1,inactive
18,O=C(O)CNC(=O)c1ccc(CO)o1,inactive
19,Cc1cccc(C)c1NC(=O)CC12CCCN1CCC2,inactive

row,Compound,Potency
1,CCCC[N+](C)(CCCC)CCCC,inactive
2,CC(C)(N)C#N,inactive
3,CCCCN(CCC(=O)OCC)C(C)=O,inactive
4,CO[Si](C)(OC)c1ccccc1,inactive
5,CCCCCCCCCCCCCCCCCCO,inactive
6,CCC1C(=O)OCC1Cc1cncn1C (centres undefined),inactive
7,O=S(=O)(O)c1cc(O)c(O)c(S(=O)(=O)O)c1,inactive
8,CCCCCC(=O)OCCc1ccccc1,inactive
9,O=C(O)c1cc(C(=O)O)cc(C(=O)O)c1,inactive
10,CCCCOCCOC(=O)COc1cc(Cl)c(Cl)cc1Cl,inactive
11,OCCCCCO,inactive
12,CN(C)CCN(C)CCN(C)C,inactive
13,CC(=O)c1cnccn1,inactive
14,CCCCOC(=O)CCC(C)=O,inactive
15,CC(C)c1ccc2ncccc2c1,inactive
16,CCOC(=O)COC(=O)c1ccccc1C(=O)OCC,inactive
17,CCCCCCCCCCOc1cc2c(=O)c(C(=O)OCC)c[nH]c2cc1OCC,inactive
18,CCN[C@H]1C[C@H](C)S(=O)(=O)c2sc(S(N)(=O)=O)cc21,inactive
19,CCNS(=O)(=O)c1ccc(C)cc1,inactive

# — PubChem BioAssay (Tox21)
